Screening results as filed in PubChem BioAssay.
Sa growth 42C – inhibitors of Staphylococcus aureus growth at 42 °C; S. aureus RN4220 growth, OD600, 20 h; active compounds read low; relative growth, % (no concentration beside the values); 0.53% of 170,000 active; AID 720641;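 active = relative growth at most 50% at the other temperature and 20+ points below 30 °C, or under 10% at both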
Sa helicase inh – blocks Staphylococcus aureus DNA helicase. inhibition, % (test concentration not listed). 0.05% of 120,000 active. AID 485395. purified S. aureus helicase, fluorescence unwinding assay; in the data active = inhibition above about 25%, passing the limit was not always enough;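 also: 0% = mean of negative control wells and 100% = mean of positive control wells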
The depositor's hits bear a star; nt = not tested or not shown; ! = repeats disagree. The entries come from a sample that favours hits as a whole.

SMILES	Sa growth 42C	Sa helicase inh
O=C(CCN1CCCCC1)c1ccccc1	94	2
Cc1ccc2c3c(ccc2n1)NC1=C(C(=O)CCC1)C3C1CC=CCC1 (stereo not drawn)	98	18
Cc1ccc(NC(=O)c2ccn(C(=O)Nc3cccc(Cl)c3)n2)cc1	45*	17
CC1CCc2c(sc3ncn4c(=S)[nH]nc4c23)C1 (stereo not drawn)	91	-25
CCn1c(O)c(N=NC(=O)Nc2ccc(Cl)c(Cl)c2)c2ccccc21	-0.8*	13
COc1cccc(NC(=O)Cn2sc3ccccc3c2=O)c1	-0.2*	12
Clc1cc2c(c3ncccc13)OCN(CC1CCCO1)C2 (stereo not drawn)	1.0*	-13
O=C(Nc1cccc(C(F)(F)F)c1)Nc1ccc2snnc2c1	9.9*	nt
CC1C2CC(=O)N(C)C1(C)Oc1ccccc12 (stereo not drawn)	106	7
O=C1S/C(=C\c2ccc(Cl)cc2)C(=O)N1Cc1ccccc1	98	14
O=C(Cc1cccc(F)c1)NC1CCOc2ccccc21 (stereo not drawn)	100	26
S=c1cc(-c2ccccc2)oc2ccccc12	66	nt
CC(C)N1CCCC(CN)C1 (stereo not drawn)	89	-7
CCN1CCN(Cc2ccc(NC(=O)c3cc4ccc5cccnc5c4[nH]3)cc2)CC1	101	91*
Oc1ccc(Br)cc1C1CC(c2ccccc2)=NC(c2ccco2)N1 (stereo not drawn)	2.5*	-4
N#CC(C#N)=NNc1ccc2c(c1)OCO2	0.6*	18
Clc1ccc(CSc2nnc(Cc3cccs3)n2C2CC2)cc1Cl	63	2
CC(=O)Nc1ccc2c(c1)OCO2	138	16
Cc1ccc(N(C2CCS(=O)(=O)C2)S(C)(=O)=O)cc1 (stereo not drawn)	98	11
CCCN(CCC)CCCn1cnc2c([nH]c3ccc(Cl)cc32)c1=O	104	10
CCn1c2ccccc2c2cc(C#N)ccc21	44*	25
O=C1C(Sc2ncn[nH]2)=C/C(=N/S(=O)(=O)c2cccs2)c2ccccc21	1.4*	-11
COC(=O)c1sc(N2CCCC2)c(C#N)c1-c1cccs1	103	nt
Cc1ccc(S(=O)(=O)NC(=O)Oc2cccc3cccnc23)cc1	0.2*	8
CCCCCN1C(C(=O)c2ccccc2)=C(NC(C)=O)c2ccccc2S1(=O)=O	112	nt
SMILES	Sa growth 42C	Sa helicase inh
Cc1oc2c(c1C(=O)N1CCCCC1)C(=O)c1ccccc1C2=O	39	-4
C/C(O)=C(\C#N)P(C)(=O)OC(C)C (stereo not drawn)	102	-9
CC(C)c1ccc(NC(=O)CSc2ncccn2)cc1	111	nt
CCCOC(=O)C(N)c1ccccc1 (stereo not drawn)	107	0
Nc1nnc2c(Nc3ccccc3)nc3nonc3n12	98	-1
C=CCN(CC=C)Cn1[nH]c(-c2cccs2)nc1=S	38*	-3
O=C(c1cc(-c2nnc(-c3ccc(Cl)cc3)o2)n(C2CC2)c1)c1ccccc1O	74	-21
Cc1nc2ccccc2n1CCc1nc2c3ccccc3nc(=S)n2[nH]1	106	-6
COc1ccc(CNC(=O)Cn2cnc3ccccc32)cc1OC	82	41*
O=C1NC(=O)/C(=C\c2cccc(C(F)(F)F)c2)S1	7.3*	-31
O=C(Nc1nnc(-c2ccc3c(c2)CCCC3)o1)C1CCCCC1	nt	-17
COC(=O)C(C)NC(=O)c1ccc(C)cc1 (stereo not drawn)	95	-13
C=CCNc1nc(C(=O)OCc2cccc(S(=O)(=O)N(C)C)c2)cs1	83	-5
Cc1cc(C)cc(OC(=O)c2cc(-c3ccc4c(c3)OCCO4)on2)c1	1.7*	nt
COc1ccc(C(c2c(C)[nH]c3ccccc23)N2CCOCC2)cc1 (stereo not drawn)	1.3*	15
COC(CNC(=O)CN1C(=O)/C(=C/c2ccccc2F)Oc2ccccc21)OC	101	34
FC(F)(F)c1ccc2sc(=S)[nH]c2c1	-0.8*	10
Cn1nnnc1SCCC(=O)Nc1ccccc1	92	2
CCn1c(COC(=O)/C=C/c2ccc(Br)o2)nc2cc(S(=O)(=O)N(C)C)ccc21	107	3
CC(=O)NC1C(=O)N(C(C)C)c2ccccc21 (stereo not drawn)	96	-1
Cc1occc1C(=O)N=Nc1cc(C(C)(C)C)c(O)c(C(C)(C)C)c1	1.4*	7
N#C/C(=C\c1ccc(Cl)cc1Cl)c1c[nH]c2ccccc12	71	nt
CCN1CCN(CCCNC(=O)c2ccc3nc(/C=C(\O)c4ccc(OC)cc4)c(=O)[nH]c3c2)CC1	129	4
N#C/C(=C\Nc1cccc(Cl)c1)S(=O)(=O)Cc1ccco1	85	nt
COc1ccc(-n2c3c(cc(C(N)=O)c2=O)C(=O)CCC3)cc1	67	-17
SMILES	Sa growth 42C	Sa helicase inh
Brc1ccccc1-c1nc2ccccc2c2nc3ccccc3n12	111	9
CCCCCc1ccc(C(=O)CCN(C)C)cc1	-0.1*	0
CCN(CC)C(=O)/C(C#N)=C/c1ccc(-c2ccc(Cl)cc2)o1	102	7
COC(=O)C(C1CCS(=O)(=O)C1)S(=O)(=O)c1ccccc1 (stereo not drawn)	nt	-3
CCN1C(=O)N(CC)C2NC(=S)NNC21 (stereo not drawn)	95	6
O=C(Oc1cccc2cccnc12)c1cccc(F)c1	1.6*	9
CCn1cc(CN(C)C(=S)Nc2sc3c(c2C(=O)OC)CCC(C)C3)c(C)n1 (stereo not drawn)	95	28
COc1cc(Cc2cc(OC)c(C)cc2OC)c(OC)cc1C	98	nt
Clc1ccc(SCc2noc(-c3ccsc3)n2)cc1	101	nt
CCOc1ccc(NC(=O)N2CCN(c3ccc(Cl)c(Cl)c3)CC2)cc1	107	nt
Cn1nnnc1SCC1=C(C(=O)O)N2C(=O)C(NC(=O)C(O)c3ccccc3)C2SC1 (stereo not drawn)	-0.5*	nt
CC(=O)Nc1nnc(SCC(=O)N2CCCC2)s1	106	1
Cc1ccccc1NC(=O)NC1(C(=O)N2CCc3ccccc32)CCCCC1	104	18
CC[n+]1c(C)sc2ccccc21	46	16
COc1ccc(CN2CCSCC2)cc1Br	107	nt
CSc1ccc(S(=O)(=O)N(C)C)cc1	108	0
CS(=O)(=O)c1nc(Oc2cccc(C(F)(F)F)c2)cc(Oc2cccc(C(F)(F)F)c2)n1	32*	8
CCN(CC)S(=O)(=O)c1cccc(C(=O)OCC(=O)c2ccc3c(c2)OCO3)c1	92	2
